# Data as given in PubChem BioAssay (NCATS).
# Inconclusive results are not listed. Entries that show only a call come without a potency. Active and inactive are the calls of the source. Unless noted, the call rests on the fitted dose curve; in most records, active means well fitted curve in the direction sought with a large enough effect; inconclusive means small, poorly fitted or top-dose-only effect, or another doubt; inactive means no such curve, though single readings can be large; an effect the other way counts as inactive or inconclusive.
# What was measured:
# [1] = biological target: D(1A) dopamine receptor (Homo sapiens) (UniProt P21728); experiment: HTS Assay for Allosteric Agonists of the Human D1 Dopamine Receptor: Primary Screen for Potentiators (AID 488982)
# Outline: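 Tetracycline-induced HEK293 Trex D1 cells with forced coupling to calcium, loaded with no-wash calcium dye; kinetic fluorescence read 180 s after compound addition for agonism, then a further 180 s after an EC20 dopamine challenge for potentiation.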
# [2] = biological target: D(1A) dopamine receptor (Homo sapiens) (UniProt P21728); experiment: HTS Assay for Allosteric Agonists of the Human D1 Dopamine Receptor: Primary Screen for Antagonists (AID 488983);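 further: calcium flux response to an EC80 dopamine challenge measured with no-wash dye; nearly all actives have a fitted effect of over 65% in size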; further: potency means the concentration at half of the fitted maximal effect
# Outline: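 Calcium-flux read-out in inducible HEK293 T-REx cells expressing D1, dye-loaded 30–90 min at room temperature. Kinetic reads: 180 s after compound (agonist phase), then 180 s after an EC80 dopamine challenge.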
# [3] = biological target: ATP-dependent 6-phosphofructokinase (Trypanosoma brucei brucei) (UniProt O15648); experiment: qHTS Assay to Find Inhibitors of T. brucei phosphofructokinase: hit validation (AID 492961);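 further: luminescence reports ADP formed as PFK phosphorylates fructose-6-phosphate with ATP; series mostly up to about 51 µM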
# Outline: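 Compounds titrated; %activity normalized to 0x and 1x enzyme controls, curve-fitted. Readout: ADP-Glo luminescence after 45 min room-temperature reaction of 1.25 nM PFK, 0.1 mM ATP, 0.5 mM F6P, pH 8.0.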
# [4] = Validation screen for small molecules that induce genotoxicity in human embryonic kidney (HEK293T) cells expressing luciferase-tagged ELG1 (AID 493106)
# Outline: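 ELG1-luciferase reporter readout (ONE-Glo, 30 min, room temperature) after 16 hr compound treatment at 37 °C of HEK293T cells at 2,000 per well. Rising luminescence flags genotoxic stress.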
# [5] = biological target: ATPase family AAA domain-containing protein 5 (Homo sapiens) (UniProt Q96QE3); experiment: Validation screen for small molecules that inhibit ELG1-dependent DNA repair in human embryonic kidney (HEK293T) cells expressing luciferase-tagged ELG1 (AID 493107); further: nearly all actives have a fitted effect of over 70% in size; further: potency means the concentration at half of the fitted maximal effect
# Outline: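 Luciferase read-out, ONE-Glo, 30 min at room temperature, follows 16 h co-exposure at 37 C of compound and the DNA-damaging agent 5-fluorouridine. Cells: HEK293T with ELG1-luciferase fusion, 2,000 per well, DMSO as vehicle.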
# [6] = biological target: Thyrotropin-releasing hormone receptor (Homo sapiens) (UniProt P34981); experiment: qHTS for Small Molecule Agonists and Allosteric Enhancers of Human TRH Receptor: Validation Screen for Agonists (AID 493127;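 active means calcium activation more than 3 SD above the typical response in the agonist read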;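 further: intracellular calcium rise by fluo-8 fluorescence before TRH EC20 addition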); conditions: TRH receptor agonist cell assay; at 2 µM; stronger effect = higher value
# Outline: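 Compound-evoked intracellular calcium release in fluo-8-loaded TRHR cells, read kinetically on FDSS (Ex 480/Em 530, 1 s/cycle) after 23 nL pintool transfer. Agonist phase preceded 10 nM TRH EC20 addition.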
# [7] = Nrf2 qHTS screen for inhibitors: Validation (AID 493153; active means well fitted inhibition curve with a large enough effect in the main read-out, with a control signal flat, not every such curve was filed as active); conditions: Potency: luciferase luminescence; viability change: measured here: cytotoxicity max response
# Outline: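 Concentration-response on A549 ARE_Fluc reporter cells exposed 18-24 h at 37 C, 5% CO2. Cytotoxicity read first by CellTiter-Fluor fluorescence (Ex 405/Em 525), then Nrf2 inhibition by BugLite luminescence after 15 min.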
# [8] = biological target: Galactokinase (Homo sapiens) (UniProt P51570); experiment: qHTS Validation Assay for Inhibitors of Human Galactokinase (GALK) (AID 493189)
# Outline: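 GALK (5 nM) with 35 uM ATP and 100 uM galactose in HEPES pH8.0, MgCl2, NaCl, DTT, BSA; 1 h at room temperature. Residual ATP read by Kinase-Glo Plus luminescence after 10 min.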
# [9] = Validation screen for small molecules that induce DNA re-replication in SW480 colon adenocarcinoma cells (AID 504364)
# Outline: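 Image-based DNA content read-out: Hoechst stain 40 min, total nuclear fluorescence intensity (ex 405 nm, em 500-530 nm) after 48 h compound exposure of 250 SW480 cells/well at 37 C, 5% CO2, versus DMSO vehicle.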
# [10] = biological target: Peptidyl-prolyl cis-trans isomerase NIMA-interacting 1 (Homo sapiens) (UniProt Q13526); experiment: qHTS Validation Assay to Find Inhibitors of Pin1 (AID 504536; active means well fitted inhibition curve with a large enough effect in the polarisation, with a control signal flat, not every such curve was filed as active; the % refers to the polarisation)
# Outline: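 Fluorescence polarization competition: compounds (titration) displace HiFluor-488-labeled Pin1-1b peptide from Pin1 (0.3 uM final) in pH 7.5 HEPES buffer with DTT, 10 min at room temperature; %Activity normalized to no-enzyme wells, curves fitted.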
# [11] = biological target: Phosphoglycerate kinase, glycosomal (Trypanosoma brucei brucei) (UniProt P07378); experiment: qHTS Validation Assay to Find Inhibitors of Phosphoglycerate Kinase (AID 504547)
# Outline: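 Compounds are pinned into the substrate/PGK mixture, and GAPDH (100nM final) is added to start the reaction by producing 1,3-BPG. After 60 minutes at room temperature, Kinase-Glo Plus is added and luminescence is measured 10 minutes later.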
# [12] = biological target: phosphoglycerate mutase (Leishmania major) (UniProt Q4Q090); experiment: qHTS Validation Assay to Find Inhibitors of Phosphoglycerate Mutase (AID 504548); further: series mostly up to about 58 µM
# Outline: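 Luminescent end-point read-out via Kinase-GloPlus after a 10-minute development. Reaction: 1.25nM Leishmania major PGAM with substrate and compound, 45 minutes at room temperature in TEA buffer (pH 7.6) with MgCl2 and Tween-20.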
# [13] = biological target: Ubiquitin carboxyl-terminal hydrolase 1 (Homo sapiens) (UniProt O94782); experiment: Inhibitors of USP1/UAF1: Pilot qHTS (AID 504865);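 further: rhodamine fluorescence freed from ubiquitin-rhodamine substrate followed over time; top concentration of the series differs between compounds; nearly all actives have a fitted effect of over 35% in size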
# Outline: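 USP1/UAF1 complex (1nM) preincubated with compound 15 min at room temperature, then Ub-Rho substrate (150nM final) added. Fluorescence read kinetically at 480/540 nm, 6 reads every 60 seconds. Buffer: 50mM HEPES pH 7.8, 0.5mM EDTA, 0.1 mg/ml BSA, 1mM TCEP, 0.01% Tween-20.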
# [14] = qHTS for Inhibitors of ATXN expression: Validation (AID 588378); further: series mostly up to about 57 µM; nearly all actives have a fitted effect of over 75% in size
# Outline: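 Luminescence from an ATXN2-FFLuc reporter in HEK293 cells served as read-out after 24 h compound treatment at 37 degrees C; CellTiter-Fluor fluorescence was recorded first to assess viability.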
# [15] = qHTS for Inhibitors of Cell Surface uPA Generation: Validation Assay (AID 493164);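 further: RAW 264.7 macrophage cells exposed to compound for 18 h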
# Outline: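 ATP-Lite luminescence read-out: ATP remains high when uPA activity-dependent LF translocation into the cytoplasm is blocked. RAW 264.7 cells, 18 h compound exposure at 37 C; 7-point titration, 2.45 nM to 38.3 uM final.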
# [16] = qHTS for Inhibitors of ATXN expression: Validation of Cytotoxic Assay (AID 588349)
# Outline: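 Cytotoxicity counter-screen: ATP-based luminescent viability (CellTiter Glo) after 72 hr exposure of HEK293 cells to a compound titration at 37 degrees C.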
# [17] = biological target: Estrogen receptor (Homo sapiens) (UniProt P03372); experiment: qHTS assay for small molecule antagonists of estrogen receptor alpha signaling (AID 588513; active means well fitted curve in the direction sought with a large enough effect in the signal ratio, with a control signal flat, not every such curve was filed as active; the % refers to the signal ratio)
# Outline: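 ER-alpha-UAS-bla GripTite HEK 293 cells in medium with 2% charcoal/dextran-treated FBS were preincubated 4 h at 37 C, dosed with compound (1:2 titration), stimulated with 0.5nM 17-beta-estradiol for 18 h, then read by CCF4 beta-lactamase fluorescence.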
# [18] = biological target: Estrogen receptor (Homo sapiens) (UniProt P03372); experiment: qHTS assay for small molecule agonists of estrogen receptor alpha signaling (AID 588514; calls by dose curve; further: nearly all actives have a fitted effect of over 70% in size)
# Outline: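 EC50 and efficacy came from Hill fits of beta-lactamase reporter signal (CCF4 dye, 2 h at room temperature) scaled between DMSO and 20 nM 17-beta-estradiol. Agonist mode: HEK293 ER-alpha-UAS-bla cells in charcoal/dextran-stripped serum medium, 18 h compound exposure at 37 C.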
# Sequence of D(1A) dopamine receptor (Homo sapiens) (P21728 whole entry, looked up): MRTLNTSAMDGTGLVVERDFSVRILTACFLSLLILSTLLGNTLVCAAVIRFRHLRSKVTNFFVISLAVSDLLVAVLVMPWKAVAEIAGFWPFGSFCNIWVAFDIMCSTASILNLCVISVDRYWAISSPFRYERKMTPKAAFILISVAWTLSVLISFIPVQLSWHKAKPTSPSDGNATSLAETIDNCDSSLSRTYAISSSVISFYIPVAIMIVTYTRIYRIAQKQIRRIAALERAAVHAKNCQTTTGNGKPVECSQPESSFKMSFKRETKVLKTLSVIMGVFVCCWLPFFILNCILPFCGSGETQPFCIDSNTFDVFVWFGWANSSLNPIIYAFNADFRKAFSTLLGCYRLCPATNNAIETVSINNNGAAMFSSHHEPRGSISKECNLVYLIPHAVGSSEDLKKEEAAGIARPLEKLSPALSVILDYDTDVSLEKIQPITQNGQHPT
# Sequence of ATP-dependent 6-phosphofructokinase (Trypanosoma brucei brucei) (O15648 whole entry, looked up): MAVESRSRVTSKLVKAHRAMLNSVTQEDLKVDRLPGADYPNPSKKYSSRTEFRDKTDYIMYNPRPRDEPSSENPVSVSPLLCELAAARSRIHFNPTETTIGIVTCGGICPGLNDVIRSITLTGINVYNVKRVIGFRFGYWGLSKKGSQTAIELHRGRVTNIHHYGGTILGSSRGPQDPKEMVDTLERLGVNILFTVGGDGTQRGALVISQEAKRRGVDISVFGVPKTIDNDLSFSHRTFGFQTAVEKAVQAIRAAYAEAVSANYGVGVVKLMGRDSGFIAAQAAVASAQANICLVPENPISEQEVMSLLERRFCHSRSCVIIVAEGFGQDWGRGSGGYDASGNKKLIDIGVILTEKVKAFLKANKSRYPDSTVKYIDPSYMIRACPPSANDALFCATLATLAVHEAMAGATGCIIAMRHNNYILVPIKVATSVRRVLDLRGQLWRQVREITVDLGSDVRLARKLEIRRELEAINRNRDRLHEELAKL
# Sequence of Estrogen receptor (Homo sapiens) (P03372 whole entry, looked up): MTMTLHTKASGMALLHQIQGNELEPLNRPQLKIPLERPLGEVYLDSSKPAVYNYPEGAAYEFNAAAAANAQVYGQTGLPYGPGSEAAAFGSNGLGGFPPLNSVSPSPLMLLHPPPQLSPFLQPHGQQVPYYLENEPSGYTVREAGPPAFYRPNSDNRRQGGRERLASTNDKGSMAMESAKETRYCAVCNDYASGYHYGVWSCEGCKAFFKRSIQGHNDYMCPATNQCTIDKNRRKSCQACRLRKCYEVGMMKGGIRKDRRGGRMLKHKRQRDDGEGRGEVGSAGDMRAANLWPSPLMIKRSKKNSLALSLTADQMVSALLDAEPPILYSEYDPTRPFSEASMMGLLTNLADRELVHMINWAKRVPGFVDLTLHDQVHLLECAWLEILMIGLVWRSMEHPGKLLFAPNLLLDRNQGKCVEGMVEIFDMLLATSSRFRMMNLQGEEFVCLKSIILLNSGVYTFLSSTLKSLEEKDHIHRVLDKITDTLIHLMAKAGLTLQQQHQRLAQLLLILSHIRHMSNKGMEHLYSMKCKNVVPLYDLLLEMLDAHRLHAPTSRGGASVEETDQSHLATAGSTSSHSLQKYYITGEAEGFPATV
# Sequence of ATPase family AAA domain-containing protein 5 (Homo sapiens) (Q96QE3 whole entry, looked up, the tested form may be a part): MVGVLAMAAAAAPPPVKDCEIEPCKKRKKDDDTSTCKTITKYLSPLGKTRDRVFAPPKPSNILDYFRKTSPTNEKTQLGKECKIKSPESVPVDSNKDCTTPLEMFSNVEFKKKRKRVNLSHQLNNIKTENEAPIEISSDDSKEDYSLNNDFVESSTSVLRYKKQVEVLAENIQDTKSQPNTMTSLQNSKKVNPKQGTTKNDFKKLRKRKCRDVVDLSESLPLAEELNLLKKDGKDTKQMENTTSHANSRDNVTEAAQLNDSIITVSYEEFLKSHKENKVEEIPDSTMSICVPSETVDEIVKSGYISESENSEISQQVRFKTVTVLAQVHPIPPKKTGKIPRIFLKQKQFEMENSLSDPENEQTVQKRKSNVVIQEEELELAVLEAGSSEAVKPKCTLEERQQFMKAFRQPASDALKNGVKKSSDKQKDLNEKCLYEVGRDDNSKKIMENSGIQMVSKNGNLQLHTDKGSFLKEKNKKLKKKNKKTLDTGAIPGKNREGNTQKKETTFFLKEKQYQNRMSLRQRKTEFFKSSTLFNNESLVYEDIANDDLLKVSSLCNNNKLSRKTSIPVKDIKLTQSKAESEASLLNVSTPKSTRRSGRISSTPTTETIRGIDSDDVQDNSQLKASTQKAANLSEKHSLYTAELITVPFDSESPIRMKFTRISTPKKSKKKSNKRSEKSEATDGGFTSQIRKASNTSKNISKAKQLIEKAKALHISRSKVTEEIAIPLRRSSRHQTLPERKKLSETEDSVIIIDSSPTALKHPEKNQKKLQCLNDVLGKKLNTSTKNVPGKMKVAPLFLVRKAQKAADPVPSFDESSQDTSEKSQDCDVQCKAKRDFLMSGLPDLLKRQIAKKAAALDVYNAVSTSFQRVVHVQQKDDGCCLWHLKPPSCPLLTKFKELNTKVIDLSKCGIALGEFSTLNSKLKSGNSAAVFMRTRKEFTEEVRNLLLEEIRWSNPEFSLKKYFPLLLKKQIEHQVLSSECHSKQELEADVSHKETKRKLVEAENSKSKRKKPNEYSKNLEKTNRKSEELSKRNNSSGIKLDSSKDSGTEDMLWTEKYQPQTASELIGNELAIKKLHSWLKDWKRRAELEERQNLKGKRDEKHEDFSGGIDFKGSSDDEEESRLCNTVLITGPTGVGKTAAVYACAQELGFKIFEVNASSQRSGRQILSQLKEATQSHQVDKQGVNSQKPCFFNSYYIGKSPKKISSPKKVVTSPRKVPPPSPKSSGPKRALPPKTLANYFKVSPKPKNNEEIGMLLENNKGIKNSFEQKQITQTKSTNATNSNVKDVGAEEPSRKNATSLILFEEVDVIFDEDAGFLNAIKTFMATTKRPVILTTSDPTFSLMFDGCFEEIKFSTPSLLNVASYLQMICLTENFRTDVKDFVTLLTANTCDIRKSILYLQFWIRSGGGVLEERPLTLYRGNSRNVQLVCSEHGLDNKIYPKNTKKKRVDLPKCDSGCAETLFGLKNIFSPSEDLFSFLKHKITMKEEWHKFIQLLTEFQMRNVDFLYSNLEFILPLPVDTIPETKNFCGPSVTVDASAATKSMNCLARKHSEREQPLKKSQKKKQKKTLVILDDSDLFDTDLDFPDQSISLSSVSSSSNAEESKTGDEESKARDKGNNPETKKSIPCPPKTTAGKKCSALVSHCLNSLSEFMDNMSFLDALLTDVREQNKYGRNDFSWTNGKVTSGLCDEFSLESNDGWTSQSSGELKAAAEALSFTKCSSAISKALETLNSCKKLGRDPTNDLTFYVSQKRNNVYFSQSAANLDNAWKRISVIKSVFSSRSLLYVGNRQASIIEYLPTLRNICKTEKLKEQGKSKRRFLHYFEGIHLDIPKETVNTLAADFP
# Sequence of Phosphoglycerate kinase, glycosomal (Trypanosoma brucei brucei) (P07378 whole entry, looked up): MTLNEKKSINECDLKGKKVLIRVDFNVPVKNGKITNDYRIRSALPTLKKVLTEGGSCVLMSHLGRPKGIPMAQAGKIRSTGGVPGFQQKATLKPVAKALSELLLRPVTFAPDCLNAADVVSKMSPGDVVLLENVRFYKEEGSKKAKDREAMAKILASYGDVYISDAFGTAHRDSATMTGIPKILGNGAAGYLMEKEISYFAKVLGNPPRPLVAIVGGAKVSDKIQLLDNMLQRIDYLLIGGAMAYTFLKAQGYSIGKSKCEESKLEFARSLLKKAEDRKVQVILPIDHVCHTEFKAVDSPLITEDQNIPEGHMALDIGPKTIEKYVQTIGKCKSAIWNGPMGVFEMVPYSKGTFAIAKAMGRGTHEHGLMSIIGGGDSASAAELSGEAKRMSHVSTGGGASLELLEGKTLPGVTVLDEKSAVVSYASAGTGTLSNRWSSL
# Sequence of Galactokinase (Homo sapiens) (P51570 whole entry, looked up): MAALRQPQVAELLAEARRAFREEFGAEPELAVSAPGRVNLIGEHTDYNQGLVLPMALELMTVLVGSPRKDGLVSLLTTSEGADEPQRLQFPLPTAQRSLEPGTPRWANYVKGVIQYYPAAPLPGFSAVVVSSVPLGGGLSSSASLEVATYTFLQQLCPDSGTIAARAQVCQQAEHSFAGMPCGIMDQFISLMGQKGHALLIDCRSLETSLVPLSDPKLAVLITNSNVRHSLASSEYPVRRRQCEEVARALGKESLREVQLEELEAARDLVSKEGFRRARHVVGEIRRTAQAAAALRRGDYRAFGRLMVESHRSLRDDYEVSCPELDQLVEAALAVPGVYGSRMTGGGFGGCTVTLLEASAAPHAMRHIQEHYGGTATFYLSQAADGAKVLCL
# Sequence of Thyrotropin-releasing hormone receptor (Homo sapiens) (P34981 whole entry, looked up): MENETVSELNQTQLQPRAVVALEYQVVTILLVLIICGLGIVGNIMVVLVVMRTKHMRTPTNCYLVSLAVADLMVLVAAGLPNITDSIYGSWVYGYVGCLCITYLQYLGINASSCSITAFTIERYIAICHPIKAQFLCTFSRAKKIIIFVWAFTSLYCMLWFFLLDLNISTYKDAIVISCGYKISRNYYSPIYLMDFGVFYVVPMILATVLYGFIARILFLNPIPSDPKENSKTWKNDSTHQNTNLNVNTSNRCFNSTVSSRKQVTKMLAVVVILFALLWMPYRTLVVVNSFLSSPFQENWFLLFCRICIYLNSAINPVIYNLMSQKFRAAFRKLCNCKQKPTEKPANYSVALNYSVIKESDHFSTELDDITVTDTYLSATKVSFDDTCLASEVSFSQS
# Sequence of Peptidyl-prolyl cis-trans isomerase NIMA-interacting 1 (Homo sapiens) (Q13526 whole entry, looked up): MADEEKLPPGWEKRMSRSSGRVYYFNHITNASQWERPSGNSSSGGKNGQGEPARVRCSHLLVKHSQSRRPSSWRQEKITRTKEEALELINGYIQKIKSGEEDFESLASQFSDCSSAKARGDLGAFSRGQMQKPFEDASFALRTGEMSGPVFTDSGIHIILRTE
Structure (SMILES),Potency [1],Potency [2],outcome [3],Potency [4],Potency [5],activation [6],Potency [7],viability change [7] [%],outcome [8],outcome [9],outcome [10],outcome [11],outcome [12],Potency [13],Potency [14],outcome [15],Potency [16],outcome [17],Potency [18]
CCO/C([O-])=N/c1c[n+](N2CCOCC2)no1,inactive,inactive,inactive,inactive,inactive,-0.0625% (inactive),inactive,7.49,inactive,inactive,inactive,inactive,inactive,inactive,inactive,,,,
COC(=O)[C@H]1[C@H]2C[C@@H]3c4[nH]c5cc(OC)ccc5c4CCN3C[C@H]2C[C@@H](OC(=O)c2cc(OC)c(OC)c(OC)c2)[C@@H]1OC,inactive,inactive,inactive,,11.6 µM (active),,inactive,-13.6,inactive,,,inactive,,,inactive,inactive,inactive,,
COCCOC(=O)C1=C(C)NC(C)=C(C(=O)OC(C)C)C1c1cccc([N+](=O)[O-])c1 (stereo not given),inactive,inactive,,inactive,11.6 µM (active),-5.81% (inactive),inactive,0.126,inactive,inactive,inactive,inactive,inactive,inactive,inactive,inactive,,,
Cc1cccc(C)c1NC(=O)C(C)N (stereo not given),inactive,inactive,,inactive,inactive,,inactive,3.48,,,inactive,inactive,inactive,inactive,inactive,,inactive,,
NC(=O)N1c2ccccc2C=Cc2ccccc21,inactive,inactive,,,inactive,0.625% (inactive),inactive,-0.0645,inactive,inactive,inactive,,inactive,inactive,inactive,inactive,inactive,inactive,inactive
CC(C)(C)NCC(O)c1cc(O)cc(O)c1 (stereo not given),inactive,inactive,,inactive,inactive,0.438% (inactive),inactive,2.92,inactive,inactive,inactive,inactive,inactive,inactive,inactive,,inactive,,
CCC(=O)c1ccc2c(c1)N(CCCN(C)C)c1ccccc1S2,inactive,0.891 µM (active),,inactive,inactive,1.56% (inactive),inactive,-14.9,inactive,inactive,inactive,inactive,,inactive,,inactive,,,
C[C@]12CCC(=O)C=C1CC[C@@H]1[C@@H]2CC[C@@]2(C)[C@H]1CC[C@]2(O)C(=O)CO,inactive,inactive,inactive,,,0.188% (inactive),,,inactive,inactive,inactive,inactive,inactive,inactive,inactive,inactive,inactive,,
